Composite z-score, z-score and composite Z-score data for five compounds are collected here from PubChem BioAssay.

Experiment [1] concerns Human papillomavirus type 1a protein E7 (residues 44-93). Kind of experiment: HPV1a E7 fragment binders on microarrays, primary screen, biochemical, small-molecule microarray, residues 44-93, 635 nm fluorescence (AID 1108).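 Note: E7 fragment applied at 1 µg/mL in TBST for 1 h at 4 C; score combines spot fluorescence with its signal to noise ratio.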 The note with it: small-molecule microarray binding, fluorescence 635 nm; higher = more signal.
Experiment [2] is described as follows: modulators of HCV replicon luciferase signal, primary screen, HCV replication inhibitor project, Huh7 cells, luciferase reporter (AID 1109).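 Note: huh7 hepatoma cells harbouring a luciferase neomycin HCV replicon reporter; luciferase luminescence as measure of HCV replicon replication; test concentration not given here.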 The note with it: 48 h, higher = more signal. On the technique in general: Replicon systems follow genome replication, usually without infectious particles.
For experiment [3], the target named is Left-right determination factor 2 (Homo sapiens) (UniProt O00292). Nature of the experiment: LEFTY2 binders on small-molecule microarrays, primary screen, biochemical, small-molecule microarray, 635 nm fluorescence scan (AID 1110). The note with it: LEFTY2 binding, higher = more signal.
Chain of Left-right determination factor 2 (Homo sapiens) (O00292 whole entry, looked up): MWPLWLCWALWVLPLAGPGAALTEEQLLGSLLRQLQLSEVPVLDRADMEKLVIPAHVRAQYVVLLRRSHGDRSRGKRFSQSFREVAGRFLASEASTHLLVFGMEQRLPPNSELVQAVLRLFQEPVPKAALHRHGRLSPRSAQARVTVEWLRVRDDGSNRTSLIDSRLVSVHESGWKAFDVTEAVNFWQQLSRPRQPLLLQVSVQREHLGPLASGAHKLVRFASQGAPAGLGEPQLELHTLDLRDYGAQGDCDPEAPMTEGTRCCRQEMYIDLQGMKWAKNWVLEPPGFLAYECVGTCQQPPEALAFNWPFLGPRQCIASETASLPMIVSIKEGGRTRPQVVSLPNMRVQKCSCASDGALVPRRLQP
The target of experiment [4] is Calmodulin-1 (Homo sapiens) (UniProt P0DP23). Kind of experiment: CALM1 binders on microarrays, EGTA buffer, profiling panel, biochemical, small-molecule microarray, Cy5-labelled CALM1 (AID 1111).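 Note: labelled calmodulin applied in Tris saline Tween buffer holding calcium plus EGTA and DTT.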 The note with it: Cy5-CALM1 binding fluorescence, higher = more signal.
The target is the same in experiment [5]. Nature of the experiment: calcium-bound CALM1 binders on microarrays, profiling panel, artefact control for SMM control-protein annotation, biochemical, small-molecule microarray, Cy5-labelled CALM1, plus calcium (AID 1112).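 Note: score merges spot fluorescence with signal to noise from triplicate slides.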 The note with it: Cy5-CALM1 binding fluorescence, higher = more signal.
The nature of experiment [6]: small-molecule microarray binders of probe aWnt5a, primary screen, biochemical, biotinylated probe, 635/667 nm fluorescence (AID 1113).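 Note: score merges 667 nm fluorescence intensity with signal-to-noise per printed feature.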 The note with it: higher = more signal.
Experiment [7] in a line: small-molecule microarray binders of probe aShh, primary screen, biochemical, biotinylated probe, 635/667 nm fluorescence (AID 1114).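 Note: probe is biotin-labelled aShh protein from a stem cell growth factor screen; measures binding of labelled protein to compounds printed on the slide; score merges feature fluorescence at 667 nm with signal-to-noise.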 The note with it: higher = more signal.
The nature of experiment [8]: small-molecule microarray binders of probe aNog, primary screen, biochemical, biotinylated probe, 635/667 nm fluorescence (AID 1115).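 Note: probe is biotinylated aNog protein used at 0.15 µg/mL for 1 h at 4 C; z-score combines 667 nm fluorescence of each spot with its signal to noise.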 The conditions noted are these: higher = more signal.
Experiment [9] deals with Torsin-1A-interacting protein 1 (Homo sapiens) (UniProt Q5JTV8). Kind of experiment: LAP1 binders from COS7 cell lysate, primary screen, small-molecule microarray, 635/667 nm fluorescence (AID 1116). The note with it: COS7-hLAP1 lysate binding, 635 nm fluorescence, higher = more signal.
Chain of Torsin-1A-interacting protein 1 (Homo sapiens) (Q5JTV8 whole entry, looked up): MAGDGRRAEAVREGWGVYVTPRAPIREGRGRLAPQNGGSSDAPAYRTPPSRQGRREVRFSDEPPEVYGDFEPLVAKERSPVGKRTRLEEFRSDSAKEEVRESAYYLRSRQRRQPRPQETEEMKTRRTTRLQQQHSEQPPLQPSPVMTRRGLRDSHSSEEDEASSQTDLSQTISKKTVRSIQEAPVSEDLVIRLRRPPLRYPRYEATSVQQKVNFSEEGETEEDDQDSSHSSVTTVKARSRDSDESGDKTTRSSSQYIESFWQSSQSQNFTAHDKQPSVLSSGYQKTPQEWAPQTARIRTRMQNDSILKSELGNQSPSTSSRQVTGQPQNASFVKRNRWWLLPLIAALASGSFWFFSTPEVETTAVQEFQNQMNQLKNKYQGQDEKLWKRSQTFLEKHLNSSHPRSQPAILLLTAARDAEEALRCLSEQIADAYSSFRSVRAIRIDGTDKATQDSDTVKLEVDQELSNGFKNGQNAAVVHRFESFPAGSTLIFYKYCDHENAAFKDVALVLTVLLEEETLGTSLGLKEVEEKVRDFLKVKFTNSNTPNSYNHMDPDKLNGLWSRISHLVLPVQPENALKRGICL
Experiment [10] concerns the target Alpha-bungarotoxin (Bungarus multicinctus) (UniProt P60615). Nature of the experiment: alpha-bungarotoxin binders on microarray, profiling panel, artefact control for SMM control protein annotation, biochemical, small-molecule microarray, Alexa647 label, 635/667 nm fluorescence (AID 1117). The note with it: alpha-BTX-A647 binding fluorescence, higher = more signal.

Experiment [11] deals with Albumin (Bos taurus) (UniProt P02769). Kind of experiment: bovine serum albumin binders on microarray, profiling panel, artefact control for SMM control protein annotation, biochemical, small-molecule microarray, Alexa647 label, 635/667 nm fluorescence (AID 1118).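 Note: score merges 667 nm emission intensity and signal-to-noise per printed compound spot.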 The note with it: BSA-A647 binding, fluorescence 635 nm, higher = more signal.
Chain of Albumin (Bos taurus) (P02769 whole entry, looked up): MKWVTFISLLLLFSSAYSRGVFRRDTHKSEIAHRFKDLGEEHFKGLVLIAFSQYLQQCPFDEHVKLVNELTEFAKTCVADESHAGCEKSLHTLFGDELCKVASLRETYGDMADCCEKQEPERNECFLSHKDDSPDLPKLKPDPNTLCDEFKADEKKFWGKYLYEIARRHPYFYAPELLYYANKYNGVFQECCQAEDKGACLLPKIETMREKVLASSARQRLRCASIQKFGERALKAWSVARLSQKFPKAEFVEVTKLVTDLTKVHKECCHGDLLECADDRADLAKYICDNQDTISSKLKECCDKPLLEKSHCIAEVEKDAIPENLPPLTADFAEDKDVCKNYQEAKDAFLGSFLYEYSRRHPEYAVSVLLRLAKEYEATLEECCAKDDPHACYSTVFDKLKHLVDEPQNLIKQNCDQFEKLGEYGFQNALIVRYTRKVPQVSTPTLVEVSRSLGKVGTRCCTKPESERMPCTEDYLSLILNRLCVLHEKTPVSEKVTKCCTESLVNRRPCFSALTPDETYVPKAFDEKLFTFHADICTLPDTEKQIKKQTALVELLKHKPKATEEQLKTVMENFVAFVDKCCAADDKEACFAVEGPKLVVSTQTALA
Experiment [12] in a line: small-molecule microarray binders of probe aXIP, primary screen, biochemical, NeuroSMM set, 635/667 nm fluorescence (AID 1119).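 Note: probe is the protein aXip251-270 applied at 1 µg/mL to compound-printed slides; binding of probe to printed compounds measured as 667 nm fluorescence plus signal to noise.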 The conditions noted are these: higher = more signal, called active from +8 up or from −8 down.
Experiment [13] can be described thus: small-molecule binders of probe aNOTCH3, primary screen, biochemical, small-molecule microarray, 635/667 nm fluorescence (AID 1120).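 Note: probe is a biotin-tagged antibody raised against NOTCH3 rather than NOTCH3 protein; score merges spot fluorescence near 667 nm with spot signal to noise.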 The conditions noted are these: higher = more signal.
Experiment [14] can be described thus: small-molecule binders of probe aNOTCH2, primary screen, biochemical, small-molecule microarray, 635/667 nm fluorescence (AID 1121).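 Note: score merges feature fluorescence read at 667 nm with its signal to noise.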 The note with it: higher = more signal.
For experiment [15], the target named is Carbonic anhydrase 2 (Homo sapiens) (UniProt P00918). Kind of experiment: CAII small-molecule binders, profiling panel, biochemical, small-molecule microarray, Alexa647-labelled CAII (AID 1122). The note with it: CAII-A647 binding fluorescence, higher = more signal.
Experiment [16] can be described thus: COS7 lysate on small-molecule microarray, probe aHis, 635 nm (AID 1123).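 Note: z-score combines 667nm fluorescence intensity with signal-to-noise per printed compound spot.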 The conditions noted are these: COS7 cell lysate, fluorescence, higher = more signal.
Experiment [17] is described as follows: compound binding in COS7 lysate, probe aLAP1, primary screen, cell lysate, small-molecule microarray (AID 1124).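 Note: lysate comes from COS7 cells expressing LAP1 and is applied at 0.3 µg/mL; score merges spot fluorescence near 667 nm with signal-to-noise over triplicate slides.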 The note with it: probe aLAP1, fluorescence, higher = more signal.
In experiment [18] the test system is Sam68 (KHDRBS1). Kind of experiment: Sam68 small-molecule binders, primary screen, biochemical, small-molecule microarray, 635 nm fluorescence (AID 1125).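 Note: score merges 667 nm channel intensity with signal to noise over triplicate slides.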 The conditions noted are these: small-molecule microarray binding, higher = more signal.
The test system of experiment [19] is Chordin-like protein 2 (CHRDL2). Nature of the experiment: CHRDL2 small-molecule binders, primary screen, biochemical, small-molecule microarray, 635 nm fluorescence (AID 1126).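 Note: printed compound slides probed with Chrdl2 protein at 4 µg/mL for 1 h at 4 C; score merges 667 nm emission intensity with signal to noise over three replicate slides.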 The conditions noted are these: small-molecule microarray binding, fluorescence 635 nm; higher = more signal.
Experiment [20] deals with Concanavalin-A (Canavalia ensiformis) (UniProt P02866). Nature of the experiment: ConA small-molecule binders, primary screen, artefact control for SMM control protein annotation, biochemical, small-molecule microarray, Alexa647 label, 635 nm (AID 1127).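 Note: z combines 667 nm emission intensity with signal-to-noise across three replicate slides.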 The conditions noted are these: ConA-A647 binding fluorescence, higher = more signal.
Chain of Concanavalin-A (Canavalia ensiformis) (P02866 whole entry, looked up): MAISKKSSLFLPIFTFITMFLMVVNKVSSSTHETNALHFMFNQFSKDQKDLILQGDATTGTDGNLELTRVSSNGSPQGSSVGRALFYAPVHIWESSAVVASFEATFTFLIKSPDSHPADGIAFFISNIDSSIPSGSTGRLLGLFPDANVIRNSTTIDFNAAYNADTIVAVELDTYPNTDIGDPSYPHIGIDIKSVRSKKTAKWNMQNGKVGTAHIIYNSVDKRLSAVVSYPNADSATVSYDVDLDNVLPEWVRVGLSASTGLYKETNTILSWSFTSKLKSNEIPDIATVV

Calls of active or inactive are those of the source.

Chain of Alpha-bungarotoxin (Bungarus multicinctus) (P60615 whole entry, looked up): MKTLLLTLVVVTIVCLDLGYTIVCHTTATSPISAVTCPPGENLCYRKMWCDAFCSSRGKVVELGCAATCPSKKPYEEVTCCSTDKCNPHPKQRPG

Regarding `NC(=O)NCC#Cc1ccc2c(c1)[C@]1(C(=O)N2)[C@H](C(=O)O)[C@H]2C(=O)O[C@H](c3ccccc3)[C@H](c3ccccc3)N2[C@@H]1c1ccc(O)cc1`, the composite z-score in experiment [1] is 0.443; in [3], -0.317; in experiment [4], 1.6; in experiment [5], 0.717; in experiment [6] it was 0.216; in experiment [7], 0.346. The composite z-score in experiment [8] came out at 1.61; in experiment [9], 0.412; in experiment [10], 1.5; in experiment [11] it was 0.424; in experiment [13] it was 0.207; in experiment [14] it was 0.314. Also, the composite z-score in experiment [15] was 0.205; in experiment [16], 0.361; in experiment [17] it was -0.464; in [18], 0.102; in experiment [19], 0.265; in [20], 0.888. The same compound had a z-score in [2] of -0.539. Moreover, the composite Z-score in experiment [12] was 0.116 (inactive).

Turning to `CC(c1ccccc1)C(O)C1C=CC2C(=O)N(c3ccccc3)C(=O)C2N1Nc1ccccc1` (stereo not given), the composite z-score is 1.5 in [1]; -0.0093 in [3]; 1.5 in experiment [4]; 0.993 in [5]; -0.0758 in [6]; -0.0702 in [7]. The composite z-score in [8] was 1.44; in [9], 1.11; in [10], 1.98; in experiment [11], 1.01; in experiment [13], 0.298; in experiment [14], -0.112. In addition, the composite z-score is 0.493 in experiment [15]; 3.12 in [16]; 0.426 in experiment [17]; 1.34 in experiment [18]; -0.298 in [19]; 1.11 in [20]. For the same compound, in experiment [2], the z-score is -2.44. In experiment [12], the composite Z-score was 0.304 (inactive).

On to `C=CC[C@]12N=C(c3ccc(OCCCO)cc3)O[C@H]1c1ccccc1N(CCS(=O)(=O)c1ccccc1)C2=O`, for which the composite z-score came to 1.41 in [1]; 0.559 in experiment [3]; 1.17 in experiment [4]; 0.289 in experiment [5]; 0.0775 in experiment [6]; 0.54 in experiment [7]. Also, the composite z-score in experiment [8] was -0.484; in experiment [9], 0.863; in experiment [10] it was 1.02; in [11], 0.922; in [13] it was -0.0728; in [14] it was -0.0692. The composite z-score in experiment [15] amounted to 0.727; in experiment [16], 1.12; in experiment [17], 0.486; in experiment [18] it was 1.3; in [19], 0.873; in experiment [20], 1.18. Also, the z-score in experiment [2] was -2.26. Further, the composite Z-score in [12] is 0.526 (inactive).

`C=CC[C@]1(C(=O)NCc2ccccc2)N=C(c2ccc(OCCCO)cc2)O[C@H]1c1ccccc1CN=[N+]=[N-]`: the composite z-score was 1.42 in [1]; 0.13 in [3]; 0.764 in [4]; 0.358 in experiment [5]; -0.001 in experiment [6]; -0.0146 in [7]. The composite z-score in experiment [8] is -0.516; in [9] it was 0.854; in experiment [10] it was 0.361; in experiment [11], 0.183; in [13], 0.367; in experiment [14], -0.104. The composite z-score was 0.563 in experiment [15]; 0.935 in experiment [16]; 0.403 in experiment [17]; 1.31 in [18]; -0.329 in [19]; 0.79 in experiment [20]. Moreover, the z-score in [2] was -2.42. For the same compound, in experiment [12], the composite Z-score was -0.451 (inactive).

For `CCCNC(=O)[C@@]1(Sc2ccc(C)cc2)CC(=O)N(Cc2ccccc2C(F)(F)F)[C@@H]1c1ccc(CO)cc1I`, the composite z-score in experiment [1] was 1.38; in experiment [3] it was -0.0375; in [4], -0.214; in experiment [5] it was -0.611; in experiment [6], -0.0519; in experiment [7], 0.0639. Besides, the composite z-score in [8] was 0.134; in [9], 0.332; in [10], 1.62; in [11] it was 0.31; in [13], 0.0696; in experiment [14], -0.123. For the same compound, the composite z-score was 0.624 in [15]; 1.82 in experiment [16]; 0.116 in experiment [17]; 1.29 in experiment [18]; 0.315 in experiment [19]; 0.435 in experiment [20]. Further, the z-score in experiment [2] was -1.91. Also, in [12], the composite Z-score was 0.222 (inactive).
